This is an account of results in PubChem BioAssay (NCATS).

The nature of the experiment: qHTS profiling for inhibitors of Plasmodium falciparum (DD2) proliferation (AID 743323). To be noted: lower = more inhibition; at 28.7 µM (top of the series). The source says: Plasmodium falciparum is a virulent malarial parasite that kills 1-2 million people worldwide each year. Transmitted by mosquitoes, the sporozoite form of the parasite enters the blood stream to infect hepatocytes, where they become merozoites that infect red blood cells (erythrocytes). Within erythrocytes, merozoites begin a […] cycle of growth and division, after which the parasite is released to infect new red blood cells. Gametocytes, which form within erythrocytes as well, circulate in the bloodstream and are ingested by the mosquito, thereby completing the life cycle. To profile malarial isolates for differential chemical responses and to identify inhibitors of malarial growth, an assay that measures P. falciparum growth and replication within erythrocytes was employed. This assay uses a DNA binding fluorescent dye (SYBR Green) to detect parasite DNA following cell lysis. Because mature erythrocytes lack DNA, only Plasmodium-derived DNA is detected.
The SYBR Green viability assay was adapted from a method described previously (Plouffe et al., 2008). For screening 3 ul culture medium was dispensed into 1536 well black clear bottom plates (Aurora Biotechnologies) using a Multidrop Combi (Thermo Fisher Scientific Inc.), 23 nL compounds in DMSO were added by a pin tool (Kalypsys), and 5 ul of erythrocytes infected with P. falciparum (0.3% parasitemia, 2.5% hematocrit final concentration) were added. The plates were incubated at 37 C in a humidified incubator in 5% CO2 for 72 h, and 2 ul lysis buffer (20 mM Tris HCl, 10 mM EDTA, 0.16% saponin, […]% triton X, 10X SYBR Green I supplied as 10,000X […] by Invitrogen) was added to each well. The plates were mixed for 25 sec with gentle shaking and incubated overnight at room temperature in the dark. The following morning, fluorescence intensity at 485(14) nm excitation and 535(25) nm emission wavelengths was measured on an EnVision (Perkin Elmer) plate reader. Plate reads were normalized relative to the control inhibitor (0.29 uM artemisinin) and vehicle (DMSO) wells present on each plate and then corrected by an algorithm using vehicle-only control plates at the beginning and end of the compound plate stack.
A general note: Quantitative high-throughput screening tests each substance at several concentrations.
Take `CN1CCN(C(=O)[C@H](Cc2ccc(O[S+](=O)([O-])c3cccc4cnccc34)cc2)N[S+](=O)([O-])c2cccc3cnccc23)CC1`: the activity, percent of control turned out to be 9.98%. Consider `N[C@@H](Cc1ccc(O[S+](=O)([O-])c2cccc3cccnc23)cc1)C(=O)N1CCN(c2ccccc2)CC1`, for which the activity, percent of control was found to be 1%. Under `CC(C)(C)OC(=O)N[C@@H](Cc1ccc(O[S+](=O)([O-])c2cccc3cnccc23)cc1)C(=O)N1CCN(c2ccccc2)CC1` stands -0.0871%. Consider `CC(C)(C)OC(=O)N[C@@H](Cc1ccc(O[S+](=O)([O-])c2cccnc2)cc1)C(=O)N1CCN(c2ccccc2)CC1`, for which the activity, percent of control is 0.682%. Under `O=C([C@H](Cc1ccc(O[S+](=O)([O-])c2cccnc2)cc1)N[S+](=O)([O-])c1cccc2cnccc12)N1CCN(c2ccccc2)CC1` stands 4.11%; under `N[C@@H](Cc1ccc(OS(=O)(=O)c2cccnc2)cc1)C(=O)N1CCN(c2ccccc2)CC1`, 15.1%; under `COC(=O)[C@H](Cc1ccc(O[S+](=O)([O-])c2cccc3cnccc23)cc1)N(C)[S+](=O)([O-])c1ccc2cnccc2c1`, 3.76%. As for `O=C([C@H](Cc1ccc(O[S+](=O)([O-])c2cccc3cccnc23)cc1)N[S+](=O)([O-])c1cccnc1)N1CCN(c2ccccc2)CC1`, the figure is 0.179%; as for `O=C(NCCN1CCCC1)[C@H](Cc1ccc(OS(=O)(=O)c2cccc3cnccc23)cc1)NS(=O)(=O)c1cccc2cnccc12`, 49.2%. Under `O=C([C@@H](Cc1ccc(O[S+](=O)([O-])c2cccnc2)cc1)N[S+](=O)([O-])c1cccc2cccnc12)N1CCN(c2ccccc2)CC1` stands 0.464%. For the compound `Cc1noc(C)c1C(=O)N1CCC2(CCCN(C(c3ccccc3)c3ccccc3)C2)CC1`, the activity, percent of control was found to be 22.6%. Under `CNC1CCC(N(Cc2ccc(OC)c(-c3ccc(C#N)cc3)c2)C(=O)c2sc3ccccc3c2Cl)CC1` (centres undefined) stands -0.637%; under `N[C@@H](Cc1ccc(O[S+](=O)([O-])c2cccc3cnccc23)cc1)C(=O)N1CCN(c2ccccc2)CC1`, 3.27%; under `CC(C)(C)c1cc(O)c(CN)c(C(C)(C)C)c1`, 0.498%.
